Inconclusive results are not listed. Active and inactive are the calls of the source. The call rests on the fitted dose curve; in most records, active means well fitted inhibition curve with a large enough effect; inconclusive means small, poorly fitted or top-dose-only effect; inactive means no such curve, though single readings can be large or run the other way.
Potency means the concentration at half of the fitted maximal effect.

The assay deals with Tyrosine-protein kinase Yes (Homo sapiens) (UniProt P07947). In words: qHTS for small molecule inhibitors of Yes1 kinase: Primary Screen (AID 686947). Further: nearly all actives have a fitted effect of over 60% in size. Conditions: Yes1 kinase biochemical qHTS inhibition; series mostly up to 76.9 µM. In short, it runs like this: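 In this qHTS format, inhibition is expressed relative to DMSO controls with enzyme (maximum) and without enzyme (minimum). The 60 min room-temperature reaction uses 0.1 mM ATP, with ADP detected by luminescence.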
Sequence of Tyrosine-protein kinase Yes (Homo sapiens) (P07947 whole entry, looked up): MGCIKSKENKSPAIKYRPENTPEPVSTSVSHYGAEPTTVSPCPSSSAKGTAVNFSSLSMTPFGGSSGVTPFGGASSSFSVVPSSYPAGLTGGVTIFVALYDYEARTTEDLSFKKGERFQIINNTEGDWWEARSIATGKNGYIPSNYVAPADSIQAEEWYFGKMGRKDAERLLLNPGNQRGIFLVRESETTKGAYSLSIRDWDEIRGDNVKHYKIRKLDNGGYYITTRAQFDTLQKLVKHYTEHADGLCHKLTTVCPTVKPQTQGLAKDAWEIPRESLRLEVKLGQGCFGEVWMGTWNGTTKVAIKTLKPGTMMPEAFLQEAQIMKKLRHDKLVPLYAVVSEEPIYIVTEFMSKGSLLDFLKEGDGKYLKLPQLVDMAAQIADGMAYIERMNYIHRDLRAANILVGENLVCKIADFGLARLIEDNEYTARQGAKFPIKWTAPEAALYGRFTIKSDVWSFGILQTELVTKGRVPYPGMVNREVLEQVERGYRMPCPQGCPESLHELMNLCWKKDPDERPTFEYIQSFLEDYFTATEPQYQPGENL
A general note: Quantitative high-throughput screening tests each substance at several concentrations.
With `CC(C)c1ccc(-c2cc(-c3cn[nH]c3-c3ccccn3)ccn2)cc1`, the Potency was 23.2 µM (active).

For `Cc1ccc(C(=O)NC(C)C)cc1-c1ccc(C(=O)NCC2CC2)cc1`, the Potency entry was “inactive”.

As to `CCCN1CCC(c2ccc(Nc3nc(Nc4cc(F)ccc4C(N)=O)c4cc[nH]c4n3)c(OC)c2)CC1`, the Potency entry was “inactive”.

`Cc1nc(-c2ccccc2)n2nc(NCCCN3CCOCC3)ncc12`: the Potency was 32.8 µM (active).

On to `CS(=O)(=O)CCNCc1ccc(-c2ccc3ncnc(Nc4ccc(OCc5ccccc5)cc4)c3c2)o1`, for which the Potency was 0.463 µM (active).

For the compound `COC(=O)c1ccc2c(c1)/C(=C/c1cc(Br)c(O)c(Br)c1)C(=O)N2`, the Potency was 0.733 µM (active).

Turning to `CCS(=O)(=O)c1ccc(OC)c(Nc2ncc(-c3cccc(F)c3)o2)c1`, the Potency was 0.146 µM (active).

Turning to `COc1cc(N2CCN(C(C)C)CC2)ccc1Nc1nc(Nc2ccc(F)cc2C(=O)NCC(O)CO)c2cc[nH]c2n1` (centres undefined), the Potency result was “inactive”.

On to `Cc1nnc(-c2cccc(-c3ccc(C(=O)NCC4CC4)cc3)c2)o1`, for which the Potency result was “inactive”.

With `N#Cc1ccc2c(-c3ccnc(NC4CC4)n3)c(-c3ccc(F)cc3)nn2c1`, the Potency was 26 µM (active).

`NS(=O)(=O)c1cccc(Nc2cc(-c3ccc(F)cc3)[nH]n2)c1`: the Potency is 3.68 µM (active).

Consider `COc1cccc(-n2ncc3c(NN=Cc4ccc(F)cc4)ncnc32)c1`, for which the Potency is 0.582 µM (active).

As to `CS(=O)(=O)CCNCc1nc(-c2ccc3ncnc(Nc4ccc(F)c(Cl)c4)c3c2)cs1`, the Potency was 4.63 µM (active).

As for `COC(=O)c1cncc(C=Cc2c(C)cc(O)cc2C)c1`, the Potency is 1.3 µM (active).

Consider `CCN(CC)Cc1ccc(Nc2nccc(-c3cnn4ncccc34)n2)cc1`, for which the Potency is 7.33 µM (active).

Take `CS(=O)(=O)CCN(CC#N)Cc1ccc(-c2ccc3ncnc(Nc4ccc(OCc5cccc(F)c5)c(Cl)c4)c3c2)o1`: the Potency result was “inactive”.

As for `O=C(Nc1n[nH]c2cc(-c3cc(F)ccc3F)ccc12)C1CC1`, the Potency is 26 µM (active).

Take `NS(=O)(=O)c1ccc(-c2ccc3c(NC(=O)C4CC4)n[nH]c3c2)cc1`: the Potency was 1.84 µM (active).

Regarding `COc1ccc(-c2cc(-c3cn[nH]c3-c3ccccn3)ccn2)cc1`, the Potency was 14.6 µM (active).

For the origin of these results see PubChem BioAssay (NCATS).
